Test results as given in PubChem BioAssay (NCI).
Compounds without any hit were thinned out: in the full panel of roughly 83,000, 20% have a hit.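 Plates (96-well) were seeded with cells, treated with compound at one concentration, and incubated for 48 hours before percent growth was determined.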 A number with no mark means an inactive call. Activity calls are given as the source filed them. The calls were made as follows: active = growth percent below 10; inactive = the rest.

Each compound was assayed on PC-3 prostate (assay: NCI-60 one-dose screen, 48 h (100 = growth as untreated, 0 = no growth, -100 = all killed)). Details: 10 µM unless noted.

| SMILES | growth |
| --- | --- |
| Cn1cc(-c2cc3nc(-c4cn(C)c5ncccc45)cc(N)n3n2)c2cc(Cl)ccc21 | -82.1% (active) |
| CC12CC[C@@H]3[C@]4(C)COC(c5c(F)cccc5F)O[C@@H]4CC[C@@]3(C)[C@@H]1CC(C1=CCOC1=O)O2 (some centres not stated) | 56.4% |
| Cc1nc(Nc2ncc(C(=O)Nc3c(C)cccc3Cl)s2)cc(N2CCN(CCCNC(=O)COc3ccc(C4CCC(=O)NC4=O)cc3)CC2)n1 (configuration not stated) | 44.1% |
| Cn1cc(NC(=O)c2cc(NC(=O)c3ccc(/C=C/c4ccccc4)cc3)cn2C)cc1C(=O)NCCCN1CCOCC1 | 38.1% |
| Cc1ccccc1[C@H]1C(C(=O)c2ccc(Cl)cc2)C2(N[C@@H]1c1ccccc1)C(=O)Nc1ccc(Br)cc12 (some centres not stated) | -4.58% (active) |
| Brc1ccc(N/N=C/c2c[nH]c3ccc(Br)cc23)nc1 | -29.6% (active) |
| C=C1CCC2C3(C)COC(c4ccccc4)OC3CCC2(C)C1CC(Sc1ccccc1)C1=CCOC1=O (configuration not stated) | 29.3% |
| Clc1cccc(N/N=C/c2c[nH]c3ccc(Br)cc23)n1 | 7.77% (active) |
| COc1c(F)ccc(C(=O)Nc2ccc3nc(NC(=O)C4CCCN(S(=O)(=O)c5cccc(C(F)(F)F)c5)C4)sc3c2)c1F (configuration not stated) | 50.3% |
| O=c1oc2ccc(Br)cc2cc1C1=CSc2nc3sc4c(c3c(=O)n2N=C1)CCCC4 | 76.7% |
| CC(=O)/C=C/c1cccc2c1C(=O)NC(C)(c1cc3cc(Br)ccc3oc1=O)N2 (configuration not stated) | 21.6% |
| O=c1[nH]c(=O)c2c(-c3cc4ccccc4oc3=O)ccnc2[nH]1 | 85.4% |
